In all, about 360,000 compounds went through this assay and about 11,000 (3.1%) were called active. A call without a number means that no potency is given here. Another 4% or so got no clear call; they are omitted. Calls come from the whole dose curve; as a rule, active = well fitted inhibition curve with a large enough effect; inconclusive = small, poorly fitted or top-dose-only effect; inactive = no such curve, though single readings can be large or run the other way. The full list was thinned out, with actives kept by preference.
target: Schistosoma mansoni thioredoxin glutathione reductase (TGR) (UniProt Q962Y6); experiment: qHTS Assay for the Inhibitors of Schistosoma Mansoni Peroxiredoxins; conditions: purified TGR, DTNB reduction, TNB absorbance 405 nm; series mostly up to 114 µM; note: nearly all actives have a fitted effect of over 60% in size
Summary of the method: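 First, TGR (20 nM dispensed) and NADPH were mixed with compound. Second, a 15 min room-temperature incubation followed. Third, further NADPH and then DTNB were added to start the reaction. Finally, TNB absorbance was monitored kinetically.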
Potency is the fitted concentration of half-maximal effect.

Row | Structure (SMILES) | Potency
1 | Cc1csc2nc(COC(=O)c3ccc(NC(=O)COc4ccccc4F)cc3)cc(=O)n12 | inactive
2 | COc1ccc(OC)c(NC(=S)N2CCc3ccccc3C2)c1 | inactive
3 | O=C(CCC(=O)N1CC2CCCN2c2ccccc21)NCc1ccccc1Cl (configuration not stated) | inactive
4 | CCCN(CCC)C(=O)Cn1c(=O)n(-c2ccc(Cl)cc2)c(=O)c2c3c(sc21)CCCCC3 | inactive
5 | CCOC(=O)C1(Cc2ccccc2C)CCCN(S(C)(=O)=O)C1 (configuration not stated) | inactive
6 | O=C(CCS(=O)(=O)c1ccccc1)Nc1nc2c(s1)CCCC2 | 50.1 µM (active)
7 | Cc1nn(CC(=O)NCc2ccccn2)c(C)c1[N+](=O)[O-] | inactive
8 | CCOc1ccccc1NC(=O)CCn1cnnn1 | inactive
9 | CCN1C(=O)[C@@H]2[C@@H](c3ccc(-c4ccc(OC)cc4)c(OC)c3)N3CCC[C@@]3(C(=O)OC)[C@@H]2C1=O | inactive
10 | Cc1noc(/C=C/c2ccco2)c1S(=O)(=O)N1CCC(C(=O)N2CCc3ccccc32)CC1 | 44.7 µM (active)
11 | COc1cccc(NC(=O)CCNS(=O)(=O)c2ccc3c(c2)oc(=O)n3C)c1 | inactive
12 | Cc1cccc(Cc2c(C)nc3nc(SCc4ccccc4Cl)nn3c2C)c1 | inactive
13 | O=C(c1ccc(Cl)s1)N(Cc1nnc(-c2ccccc2Cl)o1)C1CC1 | inactive
14 | O=C(O)CCCn1c(=O)c2cccn2c2ccc(F)cc21 | inactive
15 | CCc1cccc(C)c1Nc1c(-c2ccc(N(C)C)cc2)nc2ncccn12 | inactive
16 | Cn1cnnc1Sc1ccc(S(C)(=O)=O)cc1[N+](=O)[O-] | 35.5 µM (active)
17 | O=C(CN1CCN(c2ccc(Cl)cc2)CC1)c1ccccc1 | 17.8 µM (active)
18 | CCOc1ccc(CCNC(=O)Cn2nc(CC)n3c(cc4sc(CC)cc43)c2=O)cc1OCC | inactive
19 | CCCOC(=O)c1c(NC(=O)c2cc3nc(-c4ccc(OC)cc4)cc(C(F)(F)F)n3n2)sc2c1CCCC2 | inactive
20 | Cc1nn(C(=O)c2ccoc2C)c(N)c1-c1ccccc1 | inactive
21 | Cc1cccc(N(Cc2ccccc2)C(=O)c2ccccc2F)c1 | inactive
22 | C=CCn1c(SCC(=O)NCc2ccccc2)nnc1-c1cc(Br)ccc1O | inactive
23 | Cc1ccc(NC(=O)Cn2c(=O)n(-c3ccccc3)c(=O)c3c4c(sc32)CCCC4)cc1 | inactive
24 | CC(=O)N1CCN(C(=O)c2cc(-c3ccc(C)o3)nc3ccccc23)CC1 | inactive

Row | Structure (SMILES) | Potency
25 | O=C(c1c(Cl)nc2sccn12)N1CCCc2ccccc21 | inactive
26 | COc1cc(OC)c(C(=O)OCC(=O)N2CC(=O)Nc3ccccc32)cc1OC | inactive
27 | Cc1cccc(N2C(=O)CC(SC(N)=Nc3ccccc3)C2=O)c1 (configuration not stated) | inactive
28 | COc1ccc2c(c1)c(N1CCCC1=O)c(C(=O)Nc1ccc(OC)c(Cl)c1)n2C | inactive
29 | Cc1ccc(C2Nc3cccc4cccc(c34)N2)cc1 | 17.8 µM (active)
30 | COc1ccccc1NC(=O)[C@H](COCc1ccccc1)NC(=O)OC(C)(C)C | inactive
31 | COc1ccc(NC(=O)CN(C)C(=O)c2cc(-c3ccc(C)o3)nc3ccccc23)cc1 | 28.2 µM (active)
32 | O=C(CN1C(=O)COc2ccc(S(=O)(=O)N3CCOCC3)cc21)N1CCN(c2cccc(Cl)c2)CC1 | inactive
33 | CC(=O)Nc1cccc(NC(=O)CSc2cn(CC(=O)N3CCCC3)c3ccccc23)c1 | inactive
34 | COc1ccccc1CNC(=O)Cn1nc(C)c2nn(-c3ccc(Cl)cc3)c(C)c2c1=O | inactive
35 | CCS(=O)(=O)N1CCC(n2c(C)nc3cccnc32)CC1 | inactive
36 | Cc1c(Cl)cccc1NC(=O)N1CCN(C(=O)c2nsc3ccccc23)CC1 | inactive
37 | CCOc1cc2[nH]c(=O)n(Cc3ccc(C(=O)NCCN(CC)CC)cc3)c(=O)c2cc1OCC | inactive
38 | O=C(c1ccc(Cl)cc1)n1nc(-c2cccnc2)nc1NCc1ccc(F)cc1 | inactive
39 | COc1ccc(-n2c(SC)nc3sc4c(c3c2=O)CCN(C(C)=O)C4)cc1 | inactive
40 | CN(C(=O)CSc1nnc(NC(=O)Nc2ccccc2)s1)c1ccccc1 | inactive
41 | O=C(CC1C(=O)NCCN1CC(c1ccccc1)c1ccccc1)NCC1CCOCC1 (configuration not stated) | inactive
42 | Cc1ccc(Cl)cc1NC(=O)CCC(=O)N1CC(C)Sc2ccccc21 (configuration not stated) | inactive
43 | O=C(CCS(=O)(=O)c1ccccc1)N(Cc1cccnc1)c1nc2c(F)cccc2s1 | 0.562 µM (active)
44 | CC1=NC2(CCCc3c2no[n+]3[O-])N(O)C1(C)C (configuration not stated) | 44.7 µM (active)
45 | Cc1c(NS(=O)(=O)c2ccc(Cl)cc2)c(=O)n(-c2ccccc2)n1C | inactive
46 | CC(C)(O)C(=O)NN(C(=O)c1ccccc1)c1cccc(Br)c1 | inactive
47 | COC(=O)c1ccc(-c2c(-c3ccccc3)ncc3cc(OC)c(OC)cc23)cc1 | 14.1 µM (active)

Source: PubChem BioAssay AID485364 (National Center for Advancing Translational Sciences (NCATS), 2010)
